Out of some 310,000 compounds screened, about 3,400 (1.1%) were called active. The sample holds actives, similar compounds and a random draw of the others, so the mix is not that of the screen. Unmarked numbers belong to inactive results.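 Rule for the calls: active = fluorescence ratio B-score at most minus 3 library SDs, with starting brightness B-score within 2 library SDs (cut at about -5.5 in these data); inactive = the rest, inconclusive results apart.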
The compounds below were run against Potassium voltage-gated channel subfamily KQT member 2 (Rattus norvegicus) (UniProt O88943) (assay: rat KCNQ2 potassium channel inhibitors, primary screen, cell-based, CHO-K1, FluxOR thallium flux, B-score (AID 2156)). Details: 20 min, at 10 µM; active compounds read low.
Sequence of Potassium voltage-gated channel subfamily KQT member 2 (Rattus norvegicus) (O88943 whole entry, looked up): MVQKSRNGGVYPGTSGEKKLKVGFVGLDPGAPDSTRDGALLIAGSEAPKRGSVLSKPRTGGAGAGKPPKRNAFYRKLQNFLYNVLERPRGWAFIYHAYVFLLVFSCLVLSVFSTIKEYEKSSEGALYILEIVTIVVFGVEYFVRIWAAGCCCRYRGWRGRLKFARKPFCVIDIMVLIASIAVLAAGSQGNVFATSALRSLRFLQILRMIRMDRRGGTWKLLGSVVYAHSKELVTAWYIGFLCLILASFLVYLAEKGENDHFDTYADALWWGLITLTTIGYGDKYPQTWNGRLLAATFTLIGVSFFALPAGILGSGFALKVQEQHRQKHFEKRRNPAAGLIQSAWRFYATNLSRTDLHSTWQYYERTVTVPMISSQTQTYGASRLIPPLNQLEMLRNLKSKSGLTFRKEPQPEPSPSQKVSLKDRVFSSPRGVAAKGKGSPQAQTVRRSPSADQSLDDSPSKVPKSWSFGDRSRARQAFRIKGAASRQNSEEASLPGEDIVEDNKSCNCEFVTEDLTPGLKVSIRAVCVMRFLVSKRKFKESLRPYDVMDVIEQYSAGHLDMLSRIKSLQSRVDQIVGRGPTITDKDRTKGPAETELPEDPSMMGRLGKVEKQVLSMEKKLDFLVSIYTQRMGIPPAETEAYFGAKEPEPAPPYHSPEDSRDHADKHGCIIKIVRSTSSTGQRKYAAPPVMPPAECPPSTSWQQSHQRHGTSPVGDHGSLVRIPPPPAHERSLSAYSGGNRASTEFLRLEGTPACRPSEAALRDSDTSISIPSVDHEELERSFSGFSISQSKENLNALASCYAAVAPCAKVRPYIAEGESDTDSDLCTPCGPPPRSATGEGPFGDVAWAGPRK

Question: How did the B-score turn out when `O=C(CSC1=NS(=O)(=O)c2cc(F)ccc2N1)Nc1ccccc1F` was run?
Answer: inactive

Question: `O=C(OCC1OC(Oc2ccc(O)cc2)C(O)C(O)C1O)c1ccccc1` (stereo unspecified) was tested. Which B-score did it give?
Answer: -0.52

Question: `CN1C(C(=O)NCC2CC2)CC2Cn3c(nc4ccccc43)C21` (stereo unspecified) was tested. Which B-score did it give?
Answer: inactive

Question: For `COc1ccc(CN(C)C(=O)CC(c2ccccc2)c2ccccc2)cc1`, which B-score is on record?
Answer: -2.95

Question: For `CCOC(=O)CSc1nnc(-c2ccco2)n1C`, which B-score is on record?
Answer: inactive

Question: Which B-score does the source give for `Nc1ccccc1SCc1cc([N+](=O)[O-])cc2c1OCOC2` here?
Answer: -0.29

Question: For `COc1cc(Cl)ccc1OCc1cc(C(=O)N2CC[C@@H]3CCCC[C@H]3C2)no1`, which B-score is on record?
Answer: -3.02

Question: Which B-score does the source give for `CC(=O)Nc1ccc(NC(=O)CSC2=NS(=O)(=O)c3ccccc3N2)cc1` here?
Answer: inactive

Question: `CCOC(=O)c1c(NC(=O)Cn2nc(C(F)(F)F)cc2C)sc2c1CCC2` was tested. Which B-score did it give?
Answer: -0.09

Question: For `CN(C)Cc1ccccc1C1(O)c2ccccc2CSc2ccccc21` (stereo unspecified), which B-score is on record?
Answer: -7.67 (active)

Question: `COC(=O)C1=C(C)N(c2ccc(Br)cc2)C(=O)/C1=C\c1ccco1` was tested. Which B-score did it give?
Answer: -1.96

Question: For `CC(C)[C@H](NC(=O)OCc1ccccc1)C(=O)OCc1ccccc1`, which B-score is on record?
Answer: -7.34 (active)

Question: With `COc1ccc(Cl)cc1NC(=O)CN(C)Cc1ccc(OC)c(OC)c1` as the compound, how does the B-score read?
Answer: -7.16 (active)

Question: How did the B-score turn out when `Cc1cc(OCCCCOc2ccc(C#N)cc2)ccc1[N+](=O)[O-]` was run?
Answer: -6.09 (active)

Question: `COc1cc(/C=C/C(=O)N2CCc3ccccc3C2)cc(OC)c1OC` was tested. Which B-score did it give?
Answer: inactive

Question: For `c1ccc(-c2cc(N3CCCCC3)c3ccccc3n2)cc1`, which B-score is on record?
Answer: -0.16

Question: Which B-score does the source give for `c1ccc(-c2nc(NCc3ccco3)c3ccccc3n2)cc1` here?
Answer: -3.7

Question: How did the B-score turn out when `COc1ccc(NS(=O)(=O)c2ccc(C)c(C(=O)NNC(=O)c3csc(N4CCOCC4)n3)c2)cc1` was run?
Answer: -0.78

Question: Which B-score does the source give for `N#Cc1cccc(OC(=O)c2ccc3c(=O)n4c(nc3c2)CCC4)c1` here?
Answer: -0.01

Question: With `CC(Cc1ccccc1)C(=O)N(C)Cc1ccccc1` (stereo unspecified) as the compound, how does the B-score read?
Answer: -0.83

Question: How did the B-score turn out when `COc1ccccc1-c1nc(SC)n[nH]1` was run?
Answer: -0.1

Question: With `CCOc1ccc(CN(Cc2ccco2)C(c2cccs2)c2nnnn2C(C)(C)C)cc1` (stereo unspecified) as the compound, how does the B-score read?
Answer: -6.35 (active)

Question: `Cc1cc(Cl)c2oc(C(=O)NC(C)c3ccncn3)c(C)c2c1` (stereo unspecified) was tested. Which B-score did it give?
Answer: inactive

Question: How did the B-score turn out when `O=C(c1cc2cc(F)ccc2[nH]1)N1CCN(c2ccc(F)cc2)CC1` was run?
Answer: inactive

Question: For `CN(/N=C/c1ccccc1)C(=S)c1ccccc1`, which B-score is on record?
Answer: inactive

Question: For `Cc1cccc(C(=O)OC(C)C(=O)NC2CCCc3ccccc32)c1O` (stereo unspecified), which B-score is on record?
Answer: -7.78 (active)

Question: With `Cc1ccc(NC(=O)CSc2nnc(COc3ccccc3C)o2)cc1` as the compound, how does the B-score read?
Answer: inactive

Question: For `CCOc1ccc(NC(=O)c2ccc(NC(=O)CN3C(=O)C(=O)N(CC(C)C)C3=O)cc2)cc1`, which B-score is on record?
Answer: inactive

Question: For `CCOC(=O)C1=C(C)Nc2sc(C(=O)c3ccc(Br)cc3)c(N)c2C1c1ccc(C(=O)OC)cc1` (stereo unspecified), which B-score is on record?
Answer: -6.56 (active)

Question: With `O=C(CN1CCN(c2ccc(Cl)cc2)CC1)NCc1cccs1` as the compound, how does the B-score read?
Answer: -0.84

Question: `COc1ccc(CN(C)C(C)C(=O)NC2CCCc3ccccc32)cc1` (stereo unspecified) was tested. Which B-score did it give?
Answer: -6.8 (active)

Question: For `Cc1ccc(S(=O)(=O)N(C)c2ccc(OCC(=O)OCC(=O)N(CC#N)c3ccccc3)cc2)cc1`, which B-score is on record?
Answer: inactive

Question: How did the B-score turn out when `Cc1csc(=O)n1CC(=O)OCC(=O)N(CC(C)C)c1c(N)n(Cc2ccccc2)c(=O)[nH]c1=O` was run?
Answer: inactive

Question: How did the B-score turn out when `Cc1onc(-c2ccccc2Cl)c1C(=O)NCCn1ccc2ccccc21` was run?
Answer: -5.59 (active)

Question: For `O=[N+]([O-])c1ncc(Br)cc1Nc1ccccc1`, which B-score is on record?
Answer: -2.54

Question: How did the B-score turn out when `CSc1nc2ccccc2c(=O)n1Cc1ccc(F)cc1` was run?
Answer: inactive

Question: Which B-score does the source give for `Cc1cc(C(=O)NC2CCCc3c2cnn3-c2cccc(C)c2C)c(C)o1` (stereo unspecified) here?
Answer: -2.79

Question: `O=C1N[C@@H](Cc2ccccc2)C(=O)N2[C@H]1C[C@]1(Br)c3ccccc3N(S(=O)(=O)c3ccccc3)[C@H]21` was tested. Which B-score did it give?
Answer: inactive

Question: Which B-score does the source give for `COc1cc(C(=O)NCC(=O)NCCSc2ccc(Br)cc2)cc(OC)c1OC` here?
Answer: inactive

Question: With `CCOc1ccc(/C=C/C(=O)N(CC)CC(=O)NCc2cccs2)cc1OC` as the compound, how does the B-score read?
Answer: inactive

Question: Which B-score does the source give for `CC(=O)c1c(-c2ccccc2)c2ccccc2[nH]c1=O` here?
Answer: -0.37

Question: How did the B-score turn out when `O=C(NC1CCCCC1)c1ccc(-c2ccc(Cl)cc2)o1` was run?
Answer: -3.97

Question: Which B-score does the source give for `Cc1cc2nc3n(c2cc1C)CC1CC(C(=O)NCCC(C)C)N(C)C31` (stereo unspecified) here?
Answer: inactive

Question: With `O=C(COC(=O)c1ccccc1Br)Nc1nnc(-c2ccccc2)o1` as the compound, how does the B-score read?
Answer: -0.06

Question: With `CCC1CCC/C1=N\NC(=O)c1ccc(Cl)cc1` (stereo unspecified) as the compound, how does the B-score read?
Answer: inactive

Question: With `CCOC(=O)C1CCN(C(=O)Nc2ccc(C)c(Cl)c2)CC1` as the compound, how does the B-score read?
Answer: inactive

Question: Which B-score does the source give for `Cc1ccc(N=C2SCCCN2C(=O)c2cccc(N3C(=O)CCC3=O)c2)cc1Cl` here?
Answer: inactive

Question: `Cc1ccc(S(=O)(=O)N2CCOCC2)cc1C(=O)Nc1ccccc1N1CCCC1` was tested. Which B-score did it give?
Answer: -6.63 (active)

Question: For `CC(=O)c1c(C)[nH]c(C(=O)CN2C(=O)NC(C)(C)C2=O)c1C`, which B-score is on record?
Answer: inactive

Question: Which B-score does the source give for `CC(C)c1ccccc1OCC(O)CN(CC(O)COc1cccc2ccccc12)C(C)C` (stereo unspecified) here?
Answer: -6.3 (active)

Question: `O=C(Nc1cccc(Cl)c1N1CCOCC1)c1cccnc1` was tested. Which B-score did it give?
Answer: inactive

Question: For `Cc1ccc(S(=O)(=O)CC(=O)NC(C)c2ccccc2)cc1` (stereo unspecified), which B-score is on record?
Answer: -0.01

Question: `Cc1ccc(S(=O)(=O)N2CCN(C(=O)Cc3sc(C)nc3-c3ccc(F)cc3)CC2)c(C)c1` was tested. Which B-score did it give?
Answer: -0.7

Question: With `Cc1ccc(C)c(NC(=O)C2Cc3ccccc3CN2C(=O)OCc2ccccc2)c1` (stereo unspecified) as the compound, how does the B-score read?
Answer: -6.25 (active)

Question: With `CC(=O)CC[C@@H](C)O[C@@H]1OC(C)[C@H](O)CC1O` (stereo partly specified) as the compound, how does the B-score read?
Answer: -0.8

Question: `COc1ccc(CNC(=O)CNC(=O)c2sc3ccccc3c2Cl)cc1OC` was tested. Which B-score did it give?
Answer: inactive

Question: `CCOC(=O)c1c(NC(=S)NC)sc2c1CCCC2` was tested. Which B-score did it give?
Answer: inactive

Question: With `Cc1ccc2nc(SCC(=O)Nc3cccc4ccccc34)nc(=O)n2c1` as the compound, how does the B-score read?
Answer: -0.48

Question: With `Cc1ccc(S(=O)(=O)N2CCN(C(=O)c3ccc(-n4cncn4)c([N+](=O)[O-])c3)CC2)cc1` as the compound, how does the B-score read?
Answer: -0.29

Question: Which B-score does the source give for `CC1=CC(C)(C)Nc2ccc(OC(=O)CN3C(=O)C4CCCCC4C3=O)cc21` (stereo unspecified) here?
Answer: -1.65

Question: How did the B-score turn out when `Cc1sc(NC(=O)c2ccc3ncsc3c2)c(C(N)=O)c1C` was run?
Answer: inactive

— PubChem BioAssay AID2156 (Johns Hopkins Ion Channel Center, 2009)
